We go through 39 molecules from PubChem BioAssay (NCI).

Several values for one entry are separate records, joined by “and”; a condition that tells them apart may be missing. Equal entries are not always repeated. The panel holds about 83,000 compounds, 20% with a hit somewhere; the sample as a whole holds those more often.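 Assay: single dose, 48 h. Readout: percent growth (0 = no net growth; negative = cell death). Active: <10.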 Activity calls are given as the source filed them.

The test system of this assay is UACC-62 melanoma. Kind of assay: NCI-60 one-dose screen, 48 h (100 = growth as untreated, 0 = no growth, -100 = all killed). The conditions noted are these: 10 µM unless noted.
For `O=C(O)C1(C(=O)O)CCC1.[NH2-].[NH2-].[Pt+2]`, the growth is 96.1% (inactive) and 95.3% (inactive).
`CC1(C)[C@@H](OC(=O)CCC(=O)O)CC[C@]2(C)[C@H]3C(=O)C=C4[C@@H]5C[C@@](C)(C(=O)O)CC[C@]5(C)CC[C@@]4(C)[C@]3(C)CC[C@@H]12`: the growth was 106% (inactive) and -80% (active).
The result for `CCNC(=O)Nc1ccc(-c2nc3c(c(N4CCOC[C@@H]4C)n2)CCN(C2COC2)C3)cc1` reads 9.26% (active) and -20.5% (active); that for `O=C1C2=C(C(=O)c3ccccc31)C(O)(S(=O)(=O)O)C(O)(S(=O)(=O)O)C1N=CC=CC21` (centres undefined), 51.3% (inactive) and 45.6% (inactive); that for `COc1ccc2c(=O)cc(-c3ccccc3)[nH]c2c1`, 38.4% (inactive) and 20% (inactive).
The result for `COc1cc(Nc2nc3ccccc3nc2NS(=O)(=O)c2ccc(NC(=O)c3ccc(C)c(OC)c3)cc2)cc(OC)c1` reads 56.4% (inactive) and -32.5% (active); that for `COc1cc(-c2nccc3cc4c(cc23)OCO4)cc(OC)c1OC`, 34.2% (inactive) and 28.3% (inactive); that for `CCN(CC)CCC(CNc1ccnc2cc(Cl)ccc12)c1ccc(OC)cc1` (centres undefined), 45.3% (inactive) and 51.9% (inactive).
In the case of `CC(=O)Nc1ccc(O)cc1`, the growth was 99.9% (inactive) and 102% (inactive) and 106% (inactive).
Turning to `c1ccc2c(CC3=NCCN3)cccc2c1`, the growth is 108% (inactive) and 106% (inactive).
As to `Cc1nn(-c2ccc(Cl)cc2)c2ncnc(N/N=C/c3ccccc3O)c12`, the growth is 13.5% (inactive) and -37.1% (active).
Turning to `CCN(CC)C(=S)SSC(=S)N(CC)CC`, the growth is 69.6% (inactive) and 105% (inactive).
As to `Nc1nc(SC/C=C/CCl)c2[nH]cnc2n1`, the growth was 104% (inactive) and 105% (inactive).
In the case of `CC1CCCC(=O)O1` (centres undefined), the growth is 109% (inactive) and 101% (inactive).
Turning to `c1ccc(NCc2ccc3c(c2)OCO3)cc1`, the growth is 110% (inactive) and 100% (inactive).
The result for `CN(Cc1ccccc1)Cc1ccccc1` reads 101% (inactive); that for `O=[N+]([O-])c1ccc(N/N=C\c2cc(Br)ccc2O)nc1`, 1.29% (active) and -17.2% (active); that for `O=C(Nc1ccc(Br)cc1)c1cc(Br)ccc1O`, 3.77% (active) and -27.9% (active).
Regarding `CN(C)c1ccc(C(=C2C=CC(=[N+](C)C)C=C2)c2ccccc2Cl)cc1`, the growth is -70.6% (active) and -73.3% (active).
Next, `O=C(Cc1cccc2ccccc12)N/N=C/c1ccc2c(c1)CCC2`: 54.3% (inactive); `O=C(O)C1C2C=CC(C2)C1C(=O)O` (centres undefined): 89.8% (inactive) and 26.8% (inactive) and 104% (inactive); `COc1cc(C(=O)c2ccc3c(c2)OCO3)cc(OC)c1OC`: 42.4% (inactive) and 22.9% (inactive).
For the molecule `O=C(CCc1ccc(O)cc1)N/N=C/c1cc(Br)ccc1O`, the growth was 37.7% (inactive).
Take `CC(=O)Oc1cc(C(=O)O)cc(OC(C)=O)c1OC(C)=O`: the growth was 93.7% (inactive) and 103% (inactive).
Next, `Cn1c(=O)c2[nH]c(CCCCCCCCc3nc4ccccc4[nH]3)nc2n(C)c1=O`: 59.1% (inactive).
As for `O=C1c2ccccc2C(=O)N1/N=C/c1ccc2c(c1)OCO2`, the growth was 90.3% (inactive).
In the case of `S=C1SCN(Cc2ccccc2)CN1Cc1ccccc1`, the growth is 82.5% (inactive).
The result for `Cc1ccc(-c2noc(CC(=O)c3ccc([N+](=O)[O-])cc3)n2)cc1` reads 91.1% (inactive).
Consider `Oc1ccc(/C=C/c2ccccc2)cc1`, for which the growth was 56.3% (inactive) and 53.4% (inactive).
The result for `CC(=O)C(/C=N/C(N)=O)=C(/C)O` reads 110% (inactive); that for `COC(=O)c1nc(N)nc(C(=O)OC)c1C(=O)c1ccc(OC)cc1`, 102% (inactive) and 35% (inactive).
On to `Cc1cc(O)c2c(c1)C(=O)c1cc(O)cc(O)c1C2=O`, for which the growth is 60.7% (inactive) and 83.6% (inactive).
Turning to `C#CCN(C)Cc1ccccc1`, the growth is 92.3% (inactive).
Take `CCN(CC)CCCC(C)Nc1ccnc2cc(Oc3ccccc3)ccc12` (centres undefined): the growth is 60.9% (inactive) and 92.8% (inactive).
Consider `COc1ccccc1NC(=O)OCC#CCOC(=O)Nc1ccccc1OC`, for which the growth was 83.7% (inactive) and 73.2% (inactive).
Next, `Cc1cc(O)c(C(C)C)cc1S(=O)(=O)O` (tested in a mixture with another compound): 87.4% (inactive) and 32.5% (inactive) and 91.3% (inactive); `Oc1c(CN2CCCCC2)ccc2cccnc12`: 46% (inactive) and 45.6% (inactive).
In the case of `NS(=O)(=O)c1cc2c(cc1Cl)NC(C(Cl)Cl)NS2(=O)=O` (centres undefined), the growth was 103% (inactive).
For the molecule `COc1cc2nc(N3CCN(C(=O)C4COc5ccccc5O4)CC3)nc(N)c2cc1OC` (centres undefined), the growth was 102% (inactive) and 101% (inactive) and 103% (inactive).
